Anthrax LF prot = inhibitors of Bacillus anthracis lethal factor protease. inhibition, % at 10 µM. P15917. 360,000 tested, 0.12% active. AID 588501. multiplex microsphere protease cleavage assay, LF; also: plate controls were buffer without enzyme for full effect and enzyme alone for no effect
BoNT F protease = inhibitors of Botulinum neurotoxin F light chain protease | Multiplex microsphere protease cleavage assay, flow cytometry | 360,000 tested, 0.22% active | inhibition, % at 10 µM; in the data active = inhibition above about 35%, passing the limit was not always enough; inconclusive = no clear call, values can overlap the other calls; also: plate controls were buffer without enzyme for full effect and enzyme alone for no effect
Autofluor counter = flagged as autofluorescent in microsphere protease counterscreen; fluorescence intensity (no concentration beside the values); 360,000 tested, 3.1% active; AID 624483; compound autofluorescence counterscreen, microsphere flow cytometry; stronger effect = higher value; in the data active = fluorescence intensity above about 16000; inconclusive = no clear call, values can overlap the other calls
BoNT A protease = inhibitors of Botulinum neurotoxin A light chain protease. multiplex microsphere protease substrate cleavage, flow cytometry. inhibition, % at 10 µM. 360,000 tested, 0.17% active. AID 588499; also: plate controls were buffer without enzyme for full effect and enzyme alone for no effect
* = called active by the depositor; u = inconclusive. An excerpt weighted towards active compounds, which were near 3.5% of everything screened. Rule as the data show it, unless noted: active = inhibition above about 30%; inconclusive = no clear call, values can overlap the other calls; inactive = below that.

SMILES	Anthrax LF prot	BoNT F protease	Autofluor counter	BoNT A protease
Cc1ccc2[nH]c3c(c2c1)CN(C(=O)CN1c2ccc(F)cc2CCC1C)CC3 (stereo not drawn)	-8	-11	21807*	u
COc1ccc(CCNC(=O)CC2Nc3cc(C)c(C)cc3NC2=O)cc1OC (stereo not drawn)	-4	9	9323	1
Cc1c(C(=O)NCc2ccc3c(c2)OCO3)oc2ccccc12	-9	3	20346*	4
CCN1C(=O)CC(N2CCN(c3ccc(C(=O)c4ccncc4)cc3)CC2)C1=O (stereo not drawn)	-3	-2	20385*	u
Cc1ccc(S(=O)(=O)NCCNC(=O)N2CCOCC2)cc1	0	-1	21580*	-2
O=C(Nc1ccc(CN2CCOCC2)cc1)c1cccs1	-3	2	22111*	1
CCN(CC)C(=O)CSc1nc2c(sc(=S)n2CC)c(=O)n1-c1ccccc1	-7	-4	22153*	u
CC(NC(=O)c1ccccc1)c1ccc(Br)cc1 (stereo not drawn)	2	0	4597	0
Cc1ccc(S(=O)(=O)c2c(N)n(NC(=O)c3ccccc3C)c3nc4ccccc4nc23)cc1	0	-2	22674*	0
O=C(NC1CC1)c1ccc(NS(=O)(=O)c2ccc(F)cc2)cc1	u	-11	4652	5
COc1ccc(NC(=O)c2cc(-c3ccc(OC)c(OC)c3)on2)cc1OC	-8	-4	23014*	-1
Cn1nc(C(F)(F)F)c(/C=N/OC(=O)c2ccc(Cl)cc2)c1Cl	-12	-10	5777	0
Cc1ccc(C)c(S(=O)(=O)NCc2ccc(C(=O)N3CCN(C)CC3)cc2)c1	-1	0	16472*	u
O=C(NCCCN1CCOCC1)c1cc(-c2ccc(Br)cc2)on1	-16	14	18589*	15
O=C(O)Cn1nc(-c2ccc(F)cc2)oc1=O	4	16	3262	0
CCc1nc2c(OCCc3cccc(OC)c3)cccn2c1N(C)C(=O)c1ccc(OC)cc1	0	1	4103	0
O=C(Cn1[nH]c(=O)c2ccccc2c1=O)NC1CCN(Cc2ccccc2)CC1	-1	0	23670*	-2
CC(C)N(C(=S)Nc1cccc(C(F)(F)F)c1)C(C)c1ccccn1 (stereo not drawn)	3	-4	3313	0
Cc1ccc2cc(CN(Cc3nnnn3C3CCCC3)C3CCCCC3)c(=O)[nH]c2c1C	2	26	5570	3
[O-][N+](=Cc1ccccc1)CC1(O)CCCCC1	1	-2	3810	0
O=C1c2ccccc2C(=O)N1CCCCN(C(=O)c1cc([N+](=O)[O-])ccc1Cl)c1ccc(Cl)cc1	-1	0	2070	0
O=C(O)C1C2C=CC(C2)C1C(=O)NC1CCN(Cc2ccccc2)CC1 (stereo not drawn)	1	1	20434*	u
Cc1nonc1CN(C)C(=O)CC1C(=O)NCCN1Cc1ccc(F)c(F)c1 (stereo not drawn)	-4	-2	4141	1
O=C(CCCCCN1C(=O)c2ccccc2C1=O)Nc1ccccc1	-2	8	9863	1
O=S(=O)(c1ccccc1)N1CCN(c2ncccn2)CC1	-5	1	22296*	0
SMILES	Anthrax LF prot	BoNT F protease	Autofluor counter	BoNT A protease
CCN(CC)c1cc(C)c(C#N)c2nc3ccccc3n12	-11	u	4281	-8
CC(C)C(=O)N1CCCC1(C)C(=O)Nc1ccc2c(c1)OCO2 (stereo not drawn)	0	3	2917	0
CC1C/C(=N\NC(=S)NCc2ccccc2)CC(C)(C)C1 (stereo not drawn)	-4	-6	22911*	u
Cc1cc(=O)oc(C)c1C(=O)NCCCN1C(C)CCCC1C (stereo not drawn)	-2	-2	24271*	-2
Cc1ccc(OCc2nnc(SCC(=O)Nc3cc(C)on3)n2C)cc1	-6	2	21396*	2
CCN1CCN(Cc2cc(Br)cc(OC)c2O)CC1	2	0	22198*	0
CN(C)c1ccc(C=Nc2ccc(N(C)C)cc2)cc1	-8	-31	1945	1
Cc1ccc(-c2nnc(-c3ccncc3)n2-c2ccc(C)cc2)cc1	-2	0	21828*	u
O=C(/C=C/c1cc([N+](=O)[O-])ccc1OC(F)F)NCc1ccc(Cl)cc1	-1	-11	2333	0
CN(c1ccc(C(=O)N2CCN(Cc3ccc4c(c3)OCO4)CC2)cc1)S(=O)(=O)c1ccccc1	-3	1	23288*	-1
CN(CCCC1CCCC1)C(=O)CC1C(=O)NCCN1Cc1cccc(F)c1F (stereo not drawn)	3	6	6301	0
Cc1cc(C)n(C(=O)c2c([N+](=O)[O-])c(C)nn2C)n1	-1	-4	24146*	-4
CSc1nc(C)cc(OCC(=O)n2nc(C)cc2C)n1	-5	0	23438*	u
CCOC(=O)c1c(-n2c(C)cc(/C=C3/C(=O)NC(=O)N(CC)C3=O)c2C)sc2c1CCCC2	-5	7	3493	1
CCC1Oc2ccc(C)cc2N(Cc2cccc(C)c2)C1=O (stereo not drawn)	-2	-7	17288*	u
CN(C)c1nc2c(c(=O)n(C)c(=O)n2C)n1Cc1ccccc1	1	-2	22117*	0
N#Cc1c(C(F)(F)F)cc(-c2ccccc2)nc1SCCN1CCOCC1	-1	-2	11081	0
CCN(CC)C(=O)C(=O)N/N=C/c1ccc(C(=O)O)cc1	0	6	2140	0
CCNc1nc(Oc2ccc(C(=O)OCC)cc2)nc(SC)n1	1	2	5151	0
COCc1nnc(NS(=O)(=O)c2ccc(C)cc2)s1	-9	-7	8493	0
c1ccc(CCn2c(C3CC3)nc3ccccc32)cc1	0	-5	16345*	0
O=C(COC(=O)c1cccnc1)c1ccc(Cl)c(Cl)c1	-1	-1	3431	-1
O=C(Nc1ccc(CN2CCCCC2)cc1)c1ccc2c(c1)OCO2	1	-1	20600*	0
Cn1c(=O)oc2ccc(C(=O)CSc3nnnn3-c3ccccc3)cc21	-8	-1	19593*	u
CC(C)C[C@@H]1COc2cccc(N(C)CCO)c2S(=O)(=O)N1	-2	-2	5681	0
SMILES	Anthrax LF prot	BoNT F protease	Autofluor counter	BoNT A protease
COc1ccc(N2CCN(S(=O)(=O)c3ccc(Cl)c(C(F)(F)F)c3)CC2)cc1	-10	6	9321	0
Cc1cc(C)c2c(C)nn(C3CCCCC3)c2n1	-4	0	16323*	u
CSCC[C@H](NC(=O)OC(C)(C)C)C(=O)N1CCC(C(=O)N[C@H](C(=O)O)C(C)C)CC1	-1	-5	10667	-1
Cc1ccnc(NC(=O)c2ccc3[nH]c(=O)c(=O)[nH]c3c2)c1	-1	10	5788	1
COc1cc(C(=O)N2CCN(S(=O)(=O)c3ccc(C)cc3C)CC2)ccc1OCC(=O)N1CCOCC1	-8	5	3683	0
O=C(c1cc2ccccc2o1)N(C1CC1)C1(C(=O)Nc2ccccc2)CCCC1	0	-3	4921	0
CC1CCCCN1CC(O)COCc1ccc(Cl)cc1 (stereo not drawn)	-2	4	3755	-1

Screens (PubChem BioAssay)
